# Data from PubChem BioAssay (NCATS).
# Records with an inconclusive call do not appear. Unmarked numbers belong to inactive results. The source made the active and inactive calls. Unless noted, the call rests on the fitted dose curve; in most records, active means well fitted curve in the direction sought with a large enough effect in the repeat runs; inconclusive means weak or mixed curves; inactive means no such curve, though single readings can be large; an effect the other way counts as inactive or inconclusive.
# System: not listed separately
# Assay: Primary qHTS for small molecule stabilizers of the endoplasmic reticulum resident proteome: Secreted ER Calcium Modulated Protein (SERCaMP) assay (AID 1508630; active means well fitted curve in the direction sought with a large enough effect; an effect the other way counts as inactive or inconclusive; further: on the % scale 0 is the no-effect control and ±100 the full control effect)
# Conditions: SH-SY5Y GLuc-SERCaMP (Gaussia luciferase released on ER calcium loss) secretion, thapsigargin, luminescence; series mostly up to 38.4 µM; activity change, negative = inhibition: at the top concentration
# How it was run: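 The SH-SY5Y reporter protocol was run at 3 concentrations up to 38.3 uM (primary) or 11 concentrations (follow-up): 16 h compound, 100 nM thapsigargin for 4 h, then extracellular luciferase luminescence.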
SMILES,"activity change, negative = inhibition",outcome
O=C(O)CCC/C=C\C[C@@H]1[C@@H](/C=C/[C@@H](O)COc2cccc(Cl)c2)[C@H](O)C[C@@H]1O,-16.6% [at 3.88 µM],
CNC(=O)[C@H](Cc1c[nH]c2ccccc12)NC(=O)[C@@H](CC(=O)NO)CC(C)C,-12.2%,
COc1ccc2nc(NC(=O)Nc3ccccc3)sc2c1,42.6%,
Nc1ccc(N=Nc2ccccc2)c(N)n1,,inactive
CCCCC[C@H](O)/C=C/[C@H]1[C@H](O)CC(=O)[C@@H]1CCCCCCC(=O)O,-7.33% [at 3.88 µM],
NC[C@H]1O[C@H](O[C@H]2[C@H](O)[C@@H](O[C@H]3O[C@H](CO)[C@@H](O)[C@H](N)[C@H]3O)[C@H](N)C[C@@H]2N)[C@H](N)C[C@@H]1O,-16.6%,
Oc1ccc(/C=C/c2cc(O)cc(O)c2)cc1,,inactive
COc1cc(C)c(/C=C/C(C)=C/C=C/C(C)=C/C(=O)O)c(C)c1C,-7.72%,
CN(C)CCCSc1ccccc1NC(=O)/C=C/c1ccccc1,-28.9%,
CC(=O)Oc1cccc2c1C(=O)c1c(OC(C)=O)cc(C(=O)O)cc1C2=O,-8.25%,
O=C(O)Cc1cc(I)c(Oc2ccc(O)c(I)c2)c(I)c1,,inactive

# System: not listed separately
# Assay: A High-Content qHTS Against Drug Library for the Identification of Small Molecules that Inhibit DYT1 Early Onset Primary Dystonia-Associated Cell Pathology (AID 1645839; calls by dose curve)
# Conditions: HEK293 Flp-In EGFP-delE TorsinA, punctate imaging, 48 h; series mostly up to 46.1 µM; % pathology change, negative = correction: at the top concentration
# How it was run: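 High-content imaging quantified EGFP-TorsinA mislocalization in HEK293-derived cells inducibly expressing DYT1 mutant torsinA, after 48 h exposure to compound given together with tetracycline induction. Cell count served as a toxicity channel alongside %pathology.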
row,SMILES,"% pathology change, negative = correction [%]"
1,O=C(O)CCC(=O)c1ccc(-c2ccccc2)cc1,1.19
2,COc1ccc2nc(NC(=O)Nc3ccccc3)sc2c1,-16.1
3,O=C(OCc1ccccc1)c1ccc(O)cc1,-8.02
4,O=C1c2ccccc2C(=O)c2c1ccc(O)c2O,-6.93
5,CN(C)CCCSc1ccccc1NC(=O)/C=C/c1ccccc1,5.69
6,CC(=O)Oc1cccc2c1C(=O)c1c(OC(C)=O)cc(C(=O)O)cc1C2=O,3.69

# Biological target: Cytochrome P450 2D6 (Homo sapiens) (UniProt P10635)
# Sequence (P10635 whole entry, looked up): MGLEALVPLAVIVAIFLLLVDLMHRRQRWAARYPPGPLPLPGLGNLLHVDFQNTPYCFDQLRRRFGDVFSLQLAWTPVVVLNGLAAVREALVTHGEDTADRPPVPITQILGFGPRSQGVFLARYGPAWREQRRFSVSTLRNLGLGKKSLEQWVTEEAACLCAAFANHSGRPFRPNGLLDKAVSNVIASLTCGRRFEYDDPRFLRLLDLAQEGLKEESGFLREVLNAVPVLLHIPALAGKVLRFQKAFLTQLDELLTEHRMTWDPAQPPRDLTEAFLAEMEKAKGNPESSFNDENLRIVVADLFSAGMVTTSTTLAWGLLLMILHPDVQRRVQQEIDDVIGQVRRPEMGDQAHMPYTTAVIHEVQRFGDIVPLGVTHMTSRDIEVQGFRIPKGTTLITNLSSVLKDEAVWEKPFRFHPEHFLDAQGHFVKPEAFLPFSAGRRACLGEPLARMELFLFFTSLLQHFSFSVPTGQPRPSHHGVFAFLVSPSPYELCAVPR
# Assay: Cytochrome P450 family 2 subfamily D member 6 (CYP2D6) small molecule antagonists: luciferase biochemical (cell-free) qHTS assay (AID 1645840); further: nearly all actives have a fitted effect of over 55% in size; further: potency means the concentration at half of the fitted maximal effect; on activity change, negative = inhibition: on the % scale 0 is the no-effect control and ±100 the full control effect
# Conditions: P450-Glo CYP2D6 enzyme, luciferin luminescence, 1 h; series mostly up to 57.4 µM; activity change, negative = inhibition: at the top concentration
# How it was run: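 P450-Glo CYP2D6 system: proluciferin substrate converted by enzyme to luciferin, read by luminescence proportional to activity. Enzyme-substrate mix with compound 10 min at room temperature, then NADPH regeneration 1 h before detection reagent.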
SMILES,"activity change, negative = inhibition",Potency
CC(=O)NCCCS(=O)(=O)O,1.48%,
CO[C@H]1O[C@@H]2O[C@@]3(C)CC[C@H]4[C@H](C)CC[C@@H]([C@H]1C)[C@@]24OO3,-1.07% [at 115 µM],
COc1ccc2nc(NC(=O)Nc3ccccc3)sc2c1,-20.6%,
Nc1ccc(N=Nc2ccccc2)c(N)n1,,17.4 µM (active)
C=C1CC[C@H](O)CC1=C/C=C1\CCC[C@]2(C)[C@@H]([C@H](C)/C=C/[C@H](C)C(C)C)CC[C@@H]12,2.58%,
C[C@@](Cc1ccc(O)c(O)c1)(NN)C(=O)O,3.64%,
C[C@H]1O[C@@H](O[C@H]2[C@@H](O)C[C@H](O[C@H]3[C@@H](O)C[C@H](O[C@H]4CC[C@@]5(C)[C@H](CC[C@@H]6[C@@H]5C[C@@H](O)[C@]5(C)[C@@H](C7=CC(=O)OC7)CC[C@]65O)C4)O[C@@H]3C)O[C@@H]2C)C[C@H](O)[C@@H]1O,7.08%,
CC(C)(C)c1ccc(CN2CCN(C(c3ccccc3)c3ccc(Cl)cc3)CC2)cc1 (configuration not stated),-19.9%,
C[C@]12CC[C@@H]3c4ccc(OC(=O)c5ccccc5)cc4CC[C@H]3[C@@H]1CC[C@@H]2O,4.79%,
CC[C@H]1OC(=O)[C@H](C)[C@@H](O[C@H]2C[C@@](C)(OC)[C@@H](O)[C@H](C)O2)[C@H](C)[C@@H](O[C@@H]2O[C@H](C)C[C@H](N(C)C)[C@H]2O)[C@](C)(O)C[C@@H](C)CN(C)[C@H](C)[C@@H](O)[C@]1(C)O,6.42%,
CN(C)CCCSc1ccccc1NC(=O)/C=C/c1ccccc1,,0.347 µM (active)
C=C1[C@H](CO)[C@@H](O)C[C@@H]1n1cnc2c(=O)[nH]c(N)nc21,4.48%,
CCN(CC)CCOCCOC(=O)C(CC)(CC)c1ccccc1,,3.01 µM (active)

# Biological target: Cytochrome P450 2C9 (Homo sapiens) (UniProt P11712)
# Sequence (P11712 whole entry, looked up): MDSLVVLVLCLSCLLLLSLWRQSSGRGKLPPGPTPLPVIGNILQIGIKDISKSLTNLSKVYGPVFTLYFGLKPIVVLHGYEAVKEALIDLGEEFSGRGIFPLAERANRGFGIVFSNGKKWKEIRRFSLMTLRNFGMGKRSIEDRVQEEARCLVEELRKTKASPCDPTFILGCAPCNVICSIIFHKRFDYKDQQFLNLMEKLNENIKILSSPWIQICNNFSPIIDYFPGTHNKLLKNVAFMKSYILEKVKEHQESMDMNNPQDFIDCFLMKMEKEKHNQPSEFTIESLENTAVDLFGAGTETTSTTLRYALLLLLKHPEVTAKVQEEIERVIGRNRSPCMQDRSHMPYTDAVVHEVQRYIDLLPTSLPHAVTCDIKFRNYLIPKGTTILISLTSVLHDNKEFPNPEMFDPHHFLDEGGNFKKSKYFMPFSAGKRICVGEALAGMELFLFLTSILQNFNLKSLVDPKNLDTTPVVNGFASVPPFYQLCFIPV
# Assay: Cytochrome P450 family 2 subfamily C member 9 (CYP2C9) small molecule antagonists: luciferase biochemical (cell-free) qHTS assay (AID 1645842); further: nearly all actives have a fitted effect of over 55% in size; further: potency means the concentration at half of the fitted maximal effect; on activity change, negative = inhibition: on the % scale 0 is the no-effect control and ±100 the full control effect
# Conditions: P450-Glo CYP2C9 enzyme assay, luciferin luminescence; series mostly up to 57.4 µM; activity change, negative = inhibition: at the top concentration
# How it was run: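 P450-Glo CYP2C9 system: proluciferin substrate with enzyme in mix containing 0.4% BSA, 10 min at room temperature, then NADPH regeneration solution added and incubated 1 h at 37C. Detection reagent stopped reaction; luminescence read after 20 min as RLU.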
SMILES,"activity change, negative = inhibition [%]",Potency
O=C(O)CCC(=O)c1ccc(-c2ccccc2)cc1,0.204,
CC(=O)NCCCS(=O)(=O)O,7.02,
CO[C@H]1O[C@@H]2O[C@@]3(C)CC[C@H]4[C@H](C)CC[C@@H]([C@H]1C)[C@@]24OO3,,39.8 µM (active)
COc1ccc2nc(NC(=O)Nc3ccccc3)sc2c1,,13.8 µM (active)
Nc1ccc(N=Nc2ccccc2)c(N)n1,,13.8 µM (active)
C=C1CC[C@H](O)CC1=C/C=C1\CCC[C@]2(C)[C@@H]([C@H](C)/C=C/[C@H](C)C(C)C)CC[C@@H]12,,16.9 µM (active)
C[C@H]1O[C@@H](O[C@H]2[C@@H](O)C[C@H](O[C@H]3[C@@H](O)C[C@H](O[C@H]4CC[C@@]5(C)[C@H](CC[C@@H]6[C@@H]5C[C@@H](O)[C@]5(C)[C@@H](C7=CC(=O)OC7)CC[C@]65O)C4)O[C@@H]3C)O[C@@H]2C)C[C@H](O)[C@@H]1O,4.2,
CC(C)(C)c1ccc(CN2CCN(C(c3ccccc3)c3ccc(Cl)cc3)CC2)cc1 (configuration not stated),-3.4,
CC[C@H]1OC(=O)[C@H](C)[C@@H](O[C@H]2C[C@@](C)(OC)[C@@H](O)[C@H](C)O2)[C@H](C)[C@@H](O[C@@H]2O[C@H](C)C[C@H](N(C)C)[C@H]2O)[C@](C)(O)C[C@@H](C)CN(C)[C@H](C)[C@@H](O)[C@]1(C)O,-19.2,
CN(C)CCCSc1ccccc1NC(=O)/C=C/c1ccccc1,2.17,
CC(=O)Oc1cccc2c1C(=O)c1c(OC(C)=O)cc(C(=O)O)cc1C2=O,2.99,
C=C1[C@H](CO)[C@@H](O)C[C@@H]1n1cnc2c(=O)[nH]c(N)nc21,-22.2,
